Data taken from PubChem BioAssay (EPA / NIEHS).
The source made the active and inactive calls. Rule for the calls: active = hit-call score of the fitted dose curve at least 0.9, where 1 is the maximum; inactive = score below 0.9.

Key:
Details in all cases: mRNA level, 48 h; actives raise or lower the signal
[1] = read-out: Cytochrome P450 3A4 (Homo sapiens) (UniProt P08684); experiment: LTEA_HepaRG_CYP3A4: Life Technologies and Expression Analysis (LTEA) Assay for CYP3A4 using HepaRG (AID 2283487)
Method in brief: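 CYP3A4 transcript measured by TaqMan qRT-PCR and normalized to three housekeeping genes after 48 h chemical exposure of human HepaRG cells. Top concentration 100 uM, half-log steps, 0.5% DMSO vehicle; gain or loss fitted against DMSO baseline.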

[2] = read-out: DNA damage-inducible transcript 3 (DDIT3), DDIT3 (gene 1649); experiment: LTEA_HepaRG_DDIT3: Life Technologies and Expression Analysis (LTEA) Assay for DNA damage-inducible transcript 3 (DDIT3) using HepaRG (AID 2283488)
Method in brief: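 Changes in DDIT3 transcript, in either direction relative to 0.5% DMSO vehicle, were quantified by TaqMan qRT-PCR after 48 h chemical exposure of HepaRG cells at 8 concentrations, maximum 100 uM.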

[3] = read-out: Early growth response protein 1 (EGR1) transcription factor, EGR1 (gene 1958); experiment: LTEA_HepaRG_EGR1: Life Technologies and Expression Analysis (LTEA) Assay for Early growth response protein 1 (EGR1) transcription factor using HepaRG (AID 2283490)
Method in brief: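 Differentiated human HepaRG cells in serum-free induction medium were exposed in duplicate for 48 h to eight concentrations (top 100 uM, half-log steps) in 0.5% DMSO. EGR1 mRNA was quantified by qRT-PCR, normalized to ACTB, GAPDH and POLR2A, and fitted bidirectionally versus DMSO.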

[4] = read-out: Ezrin (EZR), EZR (gene 7430); experiment: LTEA_HepaRG_EZR: Life Technologies and Expression Analysis (LTEA) Assay for Ezrin (EZR) using HepaRG (AID 2283491)
Method in brief: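 HepaRG, 48 h chemical exposure, 8-pt half-log series from 100 uM, 0.5% DMSO vehicle, duplicates. Read-out: EZR mRNA by TaqMan qRT-PCR (Fluidigm array), housekeeping-normalized; bidirectional curve fit vs DMSO baseline.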

[5] = read-out: Cytochrome P450 3A7 (Homo sapiens) (UniProt P24462); experiment: LTEA_HepaRG_CYP3A7: Life Technologies and Expression Analysis (LTEA) Assay for CYP3A7 using HepaRG (AID 2283492)
Method in brief: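 Cells were thawed, plated, cultured 48 h, then treated for a further 48 h with chemicals (eight-point half-log series from 100 uM, 0.5% DMSO). RNA was isolated and CYP3A7 expression quantified by qRT-PCR normalised to ACTB, GAPDH and POLR2A.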

[6] = read-out: Fatty Acid-Binding Protein 1 (FABP1), FABP1 (gene 2168); experiment: LTEA_HepaRG_FABP1: Life Technologies and Expression Analysis (LTEA) Assay for Fatty Acid-Binding Protein 1 (FABP1) using HepaRG (AID 2283494)
Method in brief: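 Differentiated human HepaRG cells were exposed in duplicate for 48 h in serum-free induction medium to 8-point half-log concentration series topping at 100 uM in 0.5% DMSO. FABP1 mRNA measured by TaqMan qRT-PCR, normalized to ACTB/GAPDH/POLR2A; bidirectional fit versus DMSO.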

[7] = read-out: Glutathione S-Transferase (GSTA2), GSTA2 (gene 2939); experiment: LTEA_HepaRG_GSTA2: Life Technologies and Expression Analysis (LTEA) Assay for Glutathione S-Transferase (GSTA2) using HepaRG (AID 2283497)
Method in brief: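 Human HepaRG cells, plated 48 h, then exposed in serum-free induction medium for 48 h to eight half-log concentrations up to 100 uM in 0.5% DMSO, duplicate. GSTA2 mRNA by qRT-PCR, normalized to ACTB/GAPDH/POLR2A; bidirectional fit versus DMSO.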

[8] = read-out: Glutamate-cysteine ligase catalytic (GCLC), GCLC (gene 2729); experiment: LTEA_HepaRG_GCLC: Life Technologies and Expression Analysis (LTEA) Assay for Glutamate-cysteine ligase catalytic (GCLC) using HepaRG (AID 2283498)
Method in brief: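 Differentiated human HepaRG cells, plated 48 h then switched to serum-free induction medium, were exposed in duplicate for 48 h to 8 half-log concentrations topping at 100 uM in 0.5% DMSO. GCLC mRNA was quantified by qRT-PCR against ACTB, GAPDH and POLR2A.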

[9] = read-out: Glutamate-cysteine ligase regulatory (GCLM), GCLM (gene 2730); experiment: LTEA_HepaRG_GCLM: Life Technologies and Expression Analysis (LTEA) Assay for Glutamate-cysteine ligase regulatory (GCLM) using HepaRG (AID 2283500)
Method in brief: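 Human liver HepaRG cultures receive test chemicals for 48 hours at up to 100 uM in 0.5% DMSO. GCLM expression is measured by qRT-PCR and analysed for increases or decreases against vehicle.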

[10] = read-out: Glutathione S-transferase M3 (GSTM3), GSTM3 (gene 2947); experiment: LTEA_HepaRG_GSTM3: Life Technologies and Expression Analysis (LTEA) Assay for Glutathione S-transferase M3 (GSTM3) using HepaRG (AID 2283501)
Method in brief: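 Changes in GSTM3 expression, an oxidative-stress marker, were scored by bidirectional curve fitting against 0.5% DMSO vehicle. Human HepaRG cultures received chemicals for 48 h in duplicate, highest concentration 100 uM with half-log dilutions.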

[11] = read-out: Heat shock 70 kDa protein 1 (HSPA1A), gene 3303; experiment: LTEA_HepaRG_HSPA1A: Life Technologies and Expression Analysis (LTEA) Assay for Heat shock 70 kDa protein 1 (HSPA1A) using HepaRG (AID 2283502)
Method in brief: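 HSPA1A induction in human HepaRG liver cells is measured after 48 h of chemical treatment (100 uM maximum, 0.5% DMSO vehicle). Expression comes from qRT-PCR normalized to endogenous controls.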

[12] = read-out: Hypoxia-inducible factor 1-alpha (Homo sapiens) (UniProt Q16665); experiment: LTEA_HepaRG_HIF1A: Life Technologies and Expression Analysis (LTEA) Assay for Hypoxia-inducible factor 1 (HIF1A) Trancription factor using HepaRG (AID 2283503)
Method in brief: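 HepaRG, 48 h exposure, 8-pt half-log series from 100 uM, 0.5% DMSO vehicle, duplicates. Readout: HIF1A transcript by qRT-PCR (Fluidigm array), housekeeping-normalised. Bidirectional curve fit vs DMSO baseline.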

[13] = read-out: 3-Hydroxy-3-Methylglutaryl-CoA Synthase 2 (HMGCS2), HMGCS2 (gene 3158); experiment: LTEA_HepaRG_HMGCS2: Life Technologies and Expression Analysis (LTEA) Assay for 3-Hydroxy-3-Methylglutaryl-CoA Synthase 2 (HMGCS2) using HepaRG (AID 2283504)
Method in brief: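 Expression of HMGCS2 in human HepaRG liver cells is measured by qRT-PCR 48 h after dosing (highest 100 uM, half-log series, 0.5% DMSO). Values come from bidirectional concentration-response fitting with DMSO as baseline.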

HGF (gene 3082) = experiment: LTEA_HepaRG_HGF: Life Technologies and Expression Analysis (LTEA) Assay for Hepatocyte Growth Facto (HGF) using HepaRG (AID 2283505)
Method in brief: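 Gain or loss of HGF mRNA in human HepaRG liver cells after 48 h chemical exposure; eight concentrations up to 100 uM with 0.5% DMSO vehicle, quantified by TaqMan qRT-PCR.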

[14] = read-out: Insulin Like Growth Factor 1 (IGF1), IGF1 (gene 3479); experiment: LTEA_HepaRG_IGF1: Life Technologies and Expression Analysis (LTEA) Assay for Insulin Like Growth Factor 1 (IGF1) using HepaRG (AID 2283506)
Method in brief: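 Using human HepaRG liver cells, IGF1 transcript induction or suppression is measured 48 h after dosing across eight concentrations capped at 100 uM. Values derive from bidirectional concentration-response fitting with DMSO as baseline.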

[15] = read-out: Pro-epidermal growth factor (Homo sapiens) (UniProt P01133); experiment: LTEA_HepaRG_EGF: Life Technologies and Expression Analysis (LTEA) Assay for Epidermal growth factor (EGF) using HepaRG (AID 2283489)
Method in brief: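 EGF expression changes in human HepaRG cells are scored by bidirectional fitting relative to 0.5% DMSO controls. Chemicals are tested at eight half-log concentrations up to 100 uM for 48 h in serum-free induction medium.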

[16] = read-out: Cytochrome P450 4A22 (Homo sapiens) (UniProt Q5TCH4); experiment: LTEA_HepaRG_CYP4A22: Life Technologies and Expression Analysis (LTEA) Assay for Cytochrome P450 4A22 (CYP4A22) using HepaRG (AID 2283495)
Method in brief: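 Cryopreserved HepaRG cells, plated and cultured 48 h, then switched to serum-free induction medium and treated 48 h (duplicates, up to 100 uM, half-log steps, 0.5% DMSO). Expression change of CYP4A22 was fitted bidirectionally against vehicle.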

[17] = read-out: Cytochrome P450 7A1 (Homo sapiens) (UniProt P22680); experiment: LTEA_HepaRG_CYP7A1: Life Technologies and Expression Analysis (LTEA) Assay for Cytochrome P450 7A1 (CYP7A1) using HepaRG (AID 2283496)
Method in brief: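 Gene expression endpoint in human HepaRG liver cells treated for 48 h with test chemicals (up to 100 uM, 0.5% DMSO). Values come from bidirectional concentration-response fitting versus DMSO.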

[18] = read-out: growth arrest and DNA damage 45 (GADD45G), GADD45G (gene 10912); experiment: LTEA_HepaRG_GADD45G: Life Technologies and Expression Analysis (LTEA) Assay for growth arrest and DNA damage 45 (GADD45G) using HepaRG (AID 2283499)
Method in brief: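 Human hepatic HepaRG line treated 48 h with chemicals (eight concentrations, half-log steps from 100 uM); transcript induction or repression of GADD45G scored by qRT-PCR versus DMSO vehicle.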

CYP3A5 (gene 1577) = experiment: LTEA_HepaRG_CYP3A5: Life Technologies and Expression Analysis (LTEA) Assay for CYP3A5 using HepaRG (AID 2283493)
Method in brief: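 mRNA induction or loss of CYP3A5 assessed in HepaRG after 48 h dosing, 100 uM top concentration, duplicate wells; TaqMan qRT-PCR with ACTB, GAPDH, POLR2A normalization; 0.5% DMSO as negative control.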

Measured: AC50

Sequence of Cytochrome P450 3A7 (Homo sapiens) (P24462 whole entry, looked up): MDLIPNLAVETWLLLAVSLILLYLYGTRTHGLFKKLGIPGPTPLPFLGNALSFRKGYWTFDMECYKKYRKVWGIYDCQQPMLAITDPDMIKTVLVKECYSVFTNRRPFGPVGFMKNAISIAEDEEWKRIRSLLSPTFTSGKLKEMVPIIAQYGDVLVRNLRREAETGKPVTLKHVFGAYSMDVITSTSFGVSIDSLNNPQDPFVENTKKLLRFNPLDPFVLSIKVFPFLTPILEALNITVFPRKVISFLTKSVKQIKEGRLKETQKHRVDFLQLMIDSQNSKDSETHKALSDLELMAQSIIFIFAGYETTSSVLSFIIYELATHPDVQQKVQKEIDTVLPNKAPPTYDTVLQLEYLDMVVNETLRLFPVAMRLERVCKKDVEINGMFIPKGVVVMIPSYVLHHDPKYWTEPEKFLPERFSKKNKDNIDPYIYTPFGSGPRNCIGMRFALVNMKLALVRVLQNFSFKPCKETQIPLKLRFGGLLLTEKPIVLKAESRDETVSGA
Sequence of Hypoxia-inducible factor 1-alpha (Homo sapiens) (Q16665 whole entry, looked up): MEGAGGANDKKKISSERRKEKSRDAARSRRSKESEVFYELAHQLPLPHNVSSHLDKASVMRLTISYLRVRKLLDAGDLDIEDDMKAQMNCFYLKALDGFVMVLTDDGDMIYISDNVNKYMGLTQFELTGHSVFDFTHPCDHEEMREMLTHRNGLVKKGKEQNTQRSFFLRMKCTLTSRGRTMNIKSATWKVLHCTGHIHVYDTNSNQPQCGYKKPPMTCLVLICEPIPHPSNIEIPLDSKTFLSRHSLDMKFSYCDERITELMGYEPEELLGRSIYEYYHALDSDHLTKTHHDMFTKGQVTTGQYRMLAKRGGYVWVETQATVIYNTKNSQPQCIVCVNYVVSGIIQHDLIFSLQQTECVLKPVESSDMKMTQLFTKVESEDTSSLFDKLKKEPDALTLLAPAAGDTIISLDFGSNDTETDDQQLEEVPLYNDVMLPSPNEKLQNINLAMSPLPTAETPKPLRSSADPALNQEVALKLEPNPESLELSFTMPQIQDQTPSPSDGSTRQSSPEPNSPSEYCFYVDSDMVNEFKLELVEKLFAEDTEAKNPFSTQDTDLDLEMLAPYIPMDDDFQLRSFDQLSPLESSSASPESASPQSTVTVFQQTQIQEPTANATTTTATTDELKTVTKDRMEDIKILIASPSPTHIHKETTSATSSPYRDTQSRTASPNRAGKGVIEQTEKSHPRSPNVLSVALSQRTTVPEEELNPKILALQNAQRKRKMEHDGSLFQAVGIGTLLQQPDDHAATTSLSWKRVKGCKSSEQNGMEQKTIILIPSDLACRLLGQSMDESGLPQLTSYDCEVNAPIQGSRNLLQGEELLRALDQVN
Sequence of Cytochrome P450 3A4 (Homo sapiens) (P08684 whole entry, looked up): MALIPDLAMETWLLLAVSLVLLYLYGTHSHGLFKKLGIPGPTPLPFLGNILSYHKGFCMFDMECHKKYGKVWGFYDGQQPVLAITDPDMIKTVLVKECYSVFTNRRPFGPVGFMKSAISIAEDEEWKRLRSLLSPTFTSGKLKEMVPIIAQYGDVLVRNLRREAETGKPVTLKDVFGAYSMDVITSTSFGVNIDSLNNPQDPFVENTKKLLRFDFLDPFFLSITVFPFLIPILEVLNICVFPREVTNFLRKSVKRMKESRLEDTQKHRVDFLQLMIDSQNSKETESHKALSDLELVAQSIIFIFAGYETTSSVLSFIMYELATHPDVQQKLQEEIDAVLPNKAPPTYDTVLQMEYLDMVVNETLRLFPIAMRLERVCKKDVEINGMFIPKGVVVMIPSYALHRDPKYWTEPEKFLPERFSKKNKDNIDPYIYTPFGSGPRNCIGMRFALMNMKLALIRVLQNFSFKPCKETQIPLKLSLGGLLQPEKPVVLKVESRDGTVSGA

c1ccc(-c2ccccc2)cc1
not listed: [15] | [16] | [17] | [18] | CYP3A5 (gene 1577)
inactive: all other assays above

CCOC(=O)C(O)(c1ccc(Cl)cc1)c1ccc(Cl)cc1
active: [5] 50 µM | [16] 50 µM
not listed: [3] | CYP3A5 (gene 1577)
inactive: all other assays above

C=CC(N)=O
not listed: [1] | [3] | [18] | CYP3A5 (gene 1577)
inactive: all other assays above

ClC1=C(Cl)[C@]2(Cl)[C@@H]3[C@H]4C[C@H]([C@@H]5O[C@H]45)[C@@H]3[C@@]1(Cl)C2(Cl)Cl
active: [2] 50 µM | [5] 2.94 µM | [6] 1.86 µM | [16] 32.5 µM | [17] 17.4 µM | [7] 32.6 µM | [13] 30.5 µM | [14] 5.52 µM
not listed: [1] | [3]
inactive: all other assays above

CN(C)CCO
not listed: [3] | [18] | CYP3A5 (gene 1577)
inactive: all other assays above
